GLP1R cytotox = qHTS of GLP-1 Receptor Inverse Agonists: Cytotox Screen; HEK293 cAMP-luciferase reporter cells, luminescence, 24 h; AID 624418, 2012; 410,000 tested, 0.13% active; Potency, µM (highest dose often 38.3 µM), for inactives: at the highest dose activity change, negative = inhibition, hits mostly inhibitors;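 further: loss of luciferase light is scored as toxicity; on the % scale 0 is the no-effect control and ±100 the full control effect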
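A 23 nL compound transfer followed 12 hours of cell culture at 37 deg C; exposure then lasted 24 hr. Luciferase assay detection reagent was dispensed and plates read for luminescence after a 12 min room-temperature wait.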
mIDH1 inhibitor = qHTS for Inhibitors of mutant isocitrate dehydrogenase 1 (IDH1): qHTS; IDH1-R132H enzyme, NADPH consumption, diaphorase/resazurin fluorescence; 390,000 tested, 0.093% active; Potency, µM (series often up to 76.6 µM), for inactives: top-dose activity change, negative = inhibition, actives largely listed as inhibitors; Isocitrate dehydrogenase [NADP] cytoplasmic (Homo sapiens), O75874; further: on the % scale 0 is the no-effect control and ±100 the full control effect; nearly all actives have a fitted effect of over 65% in size
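IDH1-R132H (0.5 ug/mL dispensed) in pH 7.5 Tris buffer was preincubated 30 min with compound, then given a substrate mix of 0.016 mM NADPH and 2 mM alpha-KG for 80 min at room temperature; remaining NADPH was read by diaphorase/resazurin fluorescence.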
GLP1R ag = qHTS of GLP-1 Receptor Agonists | Potency, µM (top dose mostly 45.6 µM), for inactives: at the top dose activation, actives largely listed as activators | Glucagon-like peptide 1 receptor (Homo sapiens), P43220 | 380,000 tested, 0.007% active | HEK293 GLP-1R CRE-luciferase, luminescence, 4-6 h; cells express a hypersensitive GLP-1R form; further: % of control where 0% means no effect
TrxR1 substrate = qHTS Assay for Substrates of Mammalian Selenoprotein Thioredoxin Reductase 1 (TrxR1): qHTS; purified TrxR1 substrate turnover, NADPH consumption readout; Potency, µM (series often up to 114 µM), inactives show at the highest dose activity change, negative = substrate turnover; 390,000 tested, 0.01% active; further: on the % scale 0 is the no-effect control and ±100 the full control effect; nearly all actives have a fitted effect of over 50% in size
Target sequence (O89049 whole entry, looked up): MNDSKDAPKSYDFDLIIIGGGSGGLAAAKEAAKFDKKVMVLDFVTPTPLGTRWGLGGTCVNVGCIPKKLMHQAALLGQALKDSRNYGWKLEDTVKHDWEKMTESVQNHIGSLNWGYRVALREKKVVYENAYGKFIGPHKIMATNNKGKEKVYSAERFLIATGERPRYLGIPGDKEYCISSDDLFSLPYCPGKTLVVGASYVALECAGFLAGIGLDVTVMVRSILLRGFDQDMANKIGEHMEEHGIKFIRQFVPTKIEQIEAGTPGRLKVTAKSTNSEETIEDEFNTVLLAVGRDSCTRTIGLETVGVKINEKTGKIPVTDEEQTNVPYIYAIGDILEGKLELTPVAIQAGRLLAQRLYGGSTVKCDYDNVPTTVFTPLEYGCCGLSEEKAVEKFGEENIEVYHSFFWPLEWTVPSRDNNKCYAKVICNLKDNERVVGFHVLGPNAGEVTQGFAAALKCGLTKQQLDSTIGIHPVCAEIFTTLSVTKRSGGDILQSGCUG
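Rat TrxR1, dispensed at 90 nM, was prereduced with 400 uM NADPH (final) for 5 min at ~22 deg C, then incubated with compound 15 min before 400 uM selenite. A first-read NADPH fluorescence drop versus no-compound background flagged substrates.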
GLP-1R inv ag = qHTS of GLP-1 Receptor Inverse Agonists (Inhibition Mode). Glucagon-like peptide 1 receptor (Homo sapiens), P43220. HEK293 GLP-1R CRE-luciferase, luminescence, 24 h; GLP-1R form is constitutively active. Potency, µM (titrated, usually from 38.3 µM), for the others: at the top dose activity change, negative = inhibition, hits mostly inhibitors. 410,000 tested, 1.6% active; further: on the % scale 0 is the no-effect control and ±100 the full control effect; nearly all actives have a fitted effect of over 55% in size
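Assay principle: reduced luminescence from a cAMP-responsive reporter in HEK293 cells co-expressing a constitutively active GLP-1R. Conditions: 24 hr compound incubation, 37 deg C, 5% CO2.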
rTrxR1 inhibitor = qHTS Assay for Inhibitors of Mammalian Selenoprotein Thioredoxin Reductase 1 (TrxR1): qHTS | 390,000 tested, 1% active | Potency, µM (titrated, usually from 114 µM), for the others: at the highest dose activity change, negative = inhibition, usual class: inhibitors | Thioredoxin reductase 1, cytoplasmic (Rattus norvegicus), O89049 | recombinant rTrxR1, NADPH fluorescence consumption, selenite substrate; further: on the % scale 0 is the no-effect control and ±100 the full control effect; nearly all actives have a fitted effect of over 65% in size
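Rat TrxR1 (90 nM in the dispensed reagent) was pre-reduced with 400 uM NADPH for 5 min at room temperature, then incubated with compound for 15 min. After 400 uM selenite was added, NADPH fluorescence (Ex 340/Em 450 nm) was followed for 8 min.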
* = called active by the depositor; ? = inconclusive; . = no result shown; [ ] = another dose, or the depositor's remark. Hits are enriched below; roughly 2.7% of the tested compounds scored in any of these assays. The call rests on the fitted dose curve; in most records, active means well fitted curve in the direction sought with a large enough effect; inconclusive means small, poorly fitted or top-dose-only effect, or another doubt; inactive means no such curve, though single readings can be large; an effect the other way counts as inactive or inconclusive. Potency means the concentration at half of the fitted maximal effect.

SMILES | GLP1R cytotox | mIDH1 inhibitor | GLP1R ag | TrxR1 substrate | GLP-1R inv ag | rTrxR1 inhibitor
COc1ccc2c(c1)c1c(c(=O)n(CCc3ccccc3)c(=O)n1Cc1ccc(F)cc1)n2C | 1.6% | 25.7% | 0.5% | 0.9% | 4.9% | 12.5%
Cc1ccc(C)c(Nc2nc3c(S(=O)(=O)c4ccc(Br)cc4)nnn3c3ccsc23)c1 | -0.2% | -0.2% | . | 18.6% | 0.6% | 69.0%
CCN(CC)CCNC(=O)c1ccc(Cl)c(S(=O)(=O)N2CCCCCC2)c1 | -29.1% | -0.1% | -4.1% | -3.7% | 2.51µM* | 6.4%[57.1 µM]
COc1cc(NC(=O)[C@@H](NC(=O)N2CCn3c2nc2ccccc23)C(C)C)cc(OC)c1 | ? | -8.5% | 6.1% | -5.4% | 10µM* | 19.6%
O=C(NNC(=O)c1cc(-c2cccnc2)nc2ccccc12)Nc1ccc(Cl)cc1 | -1.0%[0.307 µM] | -8.2% | -21.6% | -4.8% | 9.0%[0.307 µM] | 8.1%
CC(OC(=O)c1cccs1)C(=O)NC1CCCCC1C (configuration not stated) | -0.3% | 16.2% | 5.8% | 6.9% | -27.2% | 34.1%
Cc1nn(C(C)C(=O)NCc2cccc(F)c2)c(=O)c2c1sc1ccccc12 (configuration not stated) | 4.1% | -21.3% | . | 29.8% | -2.2% | 24.6%
CCOc1ccc2nc(SC3CC(=O)N(c4ccccc4)C3=O)sc2c1 (configuration not stated) | -18.4% | 10.1% | -6.6% | -10.8% | 21.9% | ?
Cc1c(C(=O)OC2CCC(C)CC2)[nH]c2c1C(=O)CC(c1ccc(F)cc1)C2 (configuration not stated) | -3.7% | 6.3% | . | -7.1% | -0.2% | 3.1%
COCCCNC(=O)c1c(NC(=O)Cc2coc3cc(C)ccc23)sc2c1CCCC2 | -3.3% | 1.6% | . | 10.9% | ? | 25.9%
Oc1ccc(NCc2ccccc2OCc2ccc(Cl)cc2)cc1 | -16.5% | 6.9% | . | -18.1% | 15.7% | 79.4µM*
CCOC(=O)CNC1CC(=O)N(c2ccc(Br)cc2)C1=O (configuration not stated) | 0.2% | -1.9% | -4.1% | 3.1% | 7.3% | 28.2µM*
CCOc1ccccc1C(=O)Nc1cc2c(cc1N1CCOCC1)n(C)c(=O)n2C | -6.0% | 26.3% | . | -4.0% | 12.2% | -6.5%
Cc1ccc(CCNC(=O)CCn2nc(-c3ccc(C)cc3)ccc2=O)cc1 | -5.0% | 0.0% | . | 3.7%[57.1 µM] | 3.0% | 0.8%[57.1 µM]
O=C(Oc1c(Br)cc(C(=S)N2CCOCC2)cc1Br)c1ccc(Cl)cc1 | ? | 1.9% | -7.7% | -2.8% | 10µM* | -4.4%
Cc1ccc(N=Cc2cccc(O)c2O)c(C)c1 | . | . | . | -8.3% | . | 31.6µM*
COc1ccc(NC(=O)Cn2nnnc2-c2ccccc2F)c(C)c1 | 5.5% | 1.5% | . | -4.8% | 14.3% | 7.9%
O=C1NC[C@H](Cc2ccccc2)N(C[C@@H]2CCCN2C[C@H](Cc2ccccc2)N2C[C@H](Cc3ccccc3)N(CC3CCCCC3)C(=O)C2=O)C1=O | -19.4% | . | -3.4% | . | ? | .
COc1cccc(C2C(C#N)=C(N)Oc3cc(C)n(Cc4ccco4)c(=O)c32)c1 (configuration not stated) | -6.1% | -0.8% | -4.9% | 0.1% | 1.5% | ?
COc1ccc(CNC(=O)[C@H](CCSC)NC(=O)N2CCn3c2nc2ccccc23)cc1 | -14.8% | -3.2% | 16.1% | 5.4%[57.1 µM] | 5.01µM* | 19.2%[57.1 µM]
CCc1ccc(N2C(=O)C(Cl)=C(N3CCOCC3)C2=O)cc1 | -2.4% | 0.9% | 0.2% | -15.2% | 31.2% | -18.3%
O=C(NNc1cccc(Cl)c1)c1cccnc1Cl | -33.7% | 1.6% | -2.0% | 2.5% | 1.26µM* | 7.4%
COc1cc2[nH]c(=O)n(Cc3ccc(C(=O)NCc4ccccc4)cc3)c(=O)c2cc1OC | -17.0% | -6.8% | -0.1% | -5.4% | -17.9% | 11.4%[2.29 µM]
CC(C)CNC(=S)NC(=O)c1ccc([N+](=O)[O-])cc1 | ? | 4.0% | -6.0% | -4.1% | 10µM* | 10.6%[57.1 µM]
O=C(Nc1ccccc1)Nc1cccc2cccnc12 | -13.3% | 9.0% | 0.9% | -6.2% | 10µM* | -0.7%
SMILES | GLP1R cytotox | mIDH1 inhibitor | GLP1R ag | TrxR1 substrate | GLP-1R inv ag | rTrxR1 inhibitor
CNc1nc(Nc2ccc(C)c(Cl)c2)c2cnn(C)c2n1 | -18.1% | 29.3µM* | 2.4% | -6.8% | ? | -11.3%
O=C(O)CC(CC(=O)O)c1ccc2c(c1)OCO2 | . | . | . | -0.4% | . | 4.6%
Nc1nc(Sc2c([N+](=O)[O-])cc(C(F)(F)F)cc2[N+](=O)[O-])n[nH]1 | ? | 2.3% | -3.3% | 7.0%[57.1 µM] | ? | 15.8µM*
COC(=O)c1ccccc1NC(=O)CSc1nc2ccsc2c(=O)n1CCC(C)C | -13.8% | 26.5% | . | 9.3%[57.1 µM] | -4.9% | 19.8%[57.1 µM]
COc1ccc(OC)c(S(=O)(=O)N2CCC(C(=O)Nc3cccc(C(F)(F)F)c3)CC2)c1 | ? | 2.4% | -12.7% | 3.8%[57.1 µM] | 10µM* | 16.6%[57.1 µM]
COc1ccc(S(=O)(=O)Nc2ccc3oc4c(c3c2)CCCC4)cc1 | -13.3% | 8.3% | . | -1.0% | ? | 22.4%
Cc1c([N+](=O)[O-])nnn1-c1cc(Cl)cc(Cl)c1 | -9.3% | 7.0% | 10.2% | 7.9% | -14.4% | 15.8µM*
Brc1ccc2c(c1)C(C1=NCCN1)c1ccccc1CS2 (configuration not stated) | -6.4% | 0.8% | -2.9% | -1.0% | 1.41µM* | 13.4%
O=C(/C=C/c1cnc2ccccc2n1)NC12CC3CC(CC(C3)C1)C2 | -19.5% | -2.2% | -1.3% | -4.5% | 2.51µM* | -7.7%
CC(C)(C)C1COc2ccccc2N1C(=O)c1ccccc1Cl (configuration not stated) | -10.2% | 20.4% | 2.4% | -9.7% | 8.91µM* | -9.2%
CCOc1c2c(c(-c3ccc4c(c3)OCO4)c3cc(OC)c(OC)cc13)C(=O)OC2 | . | . | . | 16.8% | . | 5.3%
CCC(C(=O)Nc1ccccc1)n1nc(-c2cc(C)ccc2C)ccc1=O (configuration not stated) | -5.4% | 2.5% | . | -3.7% | ? | 3.6%
C=CCN1C(=O)NC(c2ccc(OC)cc2)(C(F)(F)F)S/C1=C(\C#N)c1nnc(N2CCOCC2)n1-c1ccccc1 (configuration not stated) | 10µM* | -2.4% | 1.9% | 1.4%[57.1 µM] | ? | -6.0%[57.1 µM]

Source: PubChem BioAssay
